Source: PubChem BioAssay (NCATS)
Inconclusive results are not listed. Where a call stands in place of a potency, no number is given. The source holds several records for some structures; these can differ, active in one and inactive in another. Active and inactive are the calls of the source. The call rests on the fitted dose curve; in most records, active means well fitted inhibition curve with a large enough effect; inconclusive means small, poorly fitted or top-dose-only effect; inactive means flat fitted curve, though single readings scatter.

How the values were obtained:
[1] = target: Phospholipid hydroperoxide glutathione peroxidase GPX4 (Homo sapiens) (UniProt P36969); assay: Primary qHTS Assay for Inhibitors of Recombinant Selenoprotein Glutathione Peroxidase 4 (GPX4) (AID 1845192); settings: recombinant GPX4, GR-coupled NADPH fluorescence, 15 min; series mostly up to 50 µM
How it was run: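 GR-coupled readout: 100 nM GR, 1 mM GSH, 0.5 mM NADPH; NADPH fluorescence (ex 340/em 450 nm) read at t=0 and after 15 min RT. GPX4 200 nM, preincubated 30 min with compound; substrate 0.5 mM CHP.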

[2] = target: Glutathione peroxidase 1 (Homo sapiens) (UniProt P07203); assay: Primary qHTS Assay for Inhibitors of Recombinant Selenoprotein Glutathione Peroxidase 1 (GPX1) (AID 1845191); settings: recombinant GPX1, GR-coupled NADPH fluorescence, 15 min; series mostly up to 48.8 µM
How it was run: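 Recombinant GPX1 (10 nM final) was preincubated with compound for 30 min at room temperature, then reacted with 1 mM GSH, 0.5 mM CHP, 0.5 mM NADPH and 100 nM glutathione reductase; NADPH fluorescence (340/450 nm) was read at 0 and 15 min.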
Further: nearly all actives have a fitted effect of over 65% in size.
Potency means the concentration at half of the fitted maximal effect.

Chain of Phospholipid hydroperoxide glutathione peroxidase GPX4 (Homo sapiens) (P36969 whole entry, looked up): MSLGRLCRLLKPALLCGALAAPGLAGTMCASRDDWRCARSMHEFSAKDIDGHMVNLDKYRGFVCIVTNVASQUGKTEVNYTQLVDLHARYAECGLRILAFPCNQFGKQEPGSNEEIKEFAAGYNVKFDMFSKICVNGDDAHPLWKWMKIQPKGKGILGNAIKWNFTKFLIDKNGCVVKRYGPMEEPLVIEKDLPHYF
Chain of Glutathione peroxidase 1 (Homo sapiens) (P07203 whole entry, looked up): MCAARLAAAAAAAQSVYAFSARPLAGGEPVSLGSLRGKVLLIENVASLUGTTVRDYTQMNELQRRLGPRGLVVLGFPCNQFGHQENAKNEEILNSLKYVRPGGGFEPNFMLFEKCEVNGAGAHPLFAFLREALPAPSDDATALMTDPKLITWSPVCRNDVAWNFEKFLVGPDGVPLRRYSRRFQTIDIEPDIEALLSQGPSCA

Q: `CN1[C@@H]2CC(OC(=O)[C@H](CO)c3ccccc3)C[C@H]1[C@@H]1O[C@@H]12` (some centres not stated) was tested. Which Potency [1] did it give?
A: inactive

Q: Which Potency [1] does the source give for `O=C1Nc2ccc(Cl)cc2[C@@](C#CC2CC2)(C(F)(F)F)O1` here?
A: inactive

Q: For `Cc1ccc(C(C)C)cc2c(C)ccc1-2`, which Potency [1] is on record?
A: inactive

Q: Which Potency [2] does the source give for `COc1ccccc1O` here?
A: inactive

Q: What about the Potency [1] of the same compound?
A: inactive

Q: For `C[C@@H]1C[C@H]2[C@@H]3C[C@H](F)C4=CC(=O)C=C[C@]4(C)[C@@]3(F)[C@@H](O)C[C@]2(C)[C@@]1(O)C(=O)CO`, which Potency [1] is on record?
A: inactive

Q: `Nc1ccc(S(=O)(=O)Nc2nccs2)cc1` was tested. Which Potency [1] did it give?
A: inactive

Q: Which activity change, negative = inhibition [1] does the source give for `N[C@@H](CSSC[C@H](N)C(=O)O)C(=O)O` here?
A: -7.83% [at 0.409 µM] (inactive)

Q: How did the Potency [1] turn out when `Cn1c(=O)c2c(ncn2CC2OCCO2)n(C)c1=O` was run?
A: inactive

Q: With `Cc1ccc2nc(N)[nH]c(=O)c2c1Sc1ccncc1` as the compound, how does the Potency [1] read?
A: inactive

Q: With `CCC(=O)c1ccc(O)cc1` as the compound, how does the Potency [2] read?
A: inactive

Q: And the Potency [1]?
A: inactive

Q: How did the Potency [2] turn out when `CCCCCCCCCCCCOS(=O)(=O)O` was run?
A: inactive

Q: And the Potency [1]?
A: inactive

Q: With `CCCCN(CCCC)CCCOC(=O)c1ccc(N)cc1` as the compound, how does the Potency [2] read?
A: inactive

Q: What about the Potency [1] of the same compound?
A: inactive

Q: Which Potency [2] does the source give for `N[C@H]1C(O)O[C@H](CO)[C@@H](O)[C@@H]1O` (some centres not stated) here?
A: inactive

Q: What about the Potency [1] of the same compound?
A: inactive

Q: Which results are given for `CCOc1ccc2ccccc2c1C(=O)N[C@@H]1C(=O)N2[C@@H]1SC(C)(C)[C@@H]2C(=O)O`?
A: Potency [2]: inactive; Potency [1]: inactive

Q: Which Potency [1] does the source give for `O=C(Oc1ccccc1C(=O)O)c1ccccc1O` here?
A: inactive

Q: How did the Potency [2] turn out when `CCCCCCCCCCCCCCCCCCOCC(O)CO` (configuration not stated) was run?
A: inactive

Q: What about the Potency [1] of the same compound?
A: inactive

Q: With `CN1CCCCC1CCN1c2ccccc2Sc2ccc(S(C)=O)cc21` (configuration not stated) as the compound, how does the Potency [1] read?
A: inactive

Q: Which Potency [2] does the source give for `OCC(CO)N[C@H]1C[C@](O)(CO)[C@@H](O)[C@H](O)[C@H]1O` here?
A: inactive

Q: And the Potency [1]?
A: inactive

Q: With `COc1cc(C)c(Cc2cnc(N)nc2N)cc1OC` as the compound, how does the Potency [1] read?
A: inactive

Q: For `CCCOC(=O)c1ccccc1`, which Potency [1] is on record?
A: inactive

Q: For `CCOC(=O)c1ccc(O)cc1`, which Potency [2] is on record?
A: inactive

Q: And the Potency [1]?
A: inactive

Q: `O=C(O)Cc1sc(-c2ccccc2)nc1-c1ccc(Cl)cc1` was tested. Which Potency [2] did it give?
A: inactive

Q: And the Potency [1]?
A: inactive

Q: `CC/C=C(\C(=O)N[C@@H]1C(=O)N2C(C(=O)OCOC(=O)C(C)(C)C)=C(COC(N)=O)CS[C@H]12)c1csc(N)n1` was tested. Which Potency [2] did it give?
A: 9.04 µM (active)

Q: And the Potency [1]?
A: 11.2 µM (active) and inactive

Q: For `CN1[C@@H]2CC[C@H]1CC(OC(=O)C(O)c1ccccc1)C2` (some centres not stated), which Potency [2] is on record?
A: inactive

Q: And the Potency [1]?
A: inactive

Q: Which Potency [1] does the source give for `O=C(O)COc1nn(Cc2ccccc2)c2ccccc12` here?
A: inactive

Q: Which results are given for `O=c1[nH]cnc2c1ncn2[C@@H]1O[C@H](CO)[C@@H](O)[C@H]1O`?
A: Potency [2]: inactive; Potency [1]: inactive

Q: `OC[C@H]1O[C@@H](O[C@@H]2[C@@H](CO)O[C@](O)(CO)[C@H]2O)[C@H](O)[C@@H](O)[C@H]1O` was tested. Which Potency [1] did it give?
A: inactive

Q: `CC(C)(C)c1onc(OCP(=O)(O)O)c1CC(N)C(=O)O` (configuration not stated) was tested. Which Potency [1] did it give?
A: inactive

Q: For `Oc1cn2c(n1)Nc1ccc(Cl)c(Cl)c1C2`, which Potency [2] is on record?
A: inactive

Q: What about the Potency [1] of the same compound?
A: inactive

Q: For `C[C@@H]1CCN(C(=O)[C@H](CCCN=C(N)N)NS(=O)(=O)c2cccc3c2NC[C@H](C)C3)[C@@H](C(=O)O)C1`, which Potency [1] is on record?
A: inactive

Q: How did the Potency [2] turn out when `O=C1NS(=O)(=O)c2ccccc21` was run?
A: inactive

Q: What about the Potency [1] of the same compound?
A: inactive

Q: How did the Potency [2] turn out when `NC(=O)c1ncn([C@@H]2O[C@H](CO)[C@@H](O)[C@H]2O)c1N` was run?
A: inactive

Q: What about the Potency [1] of the same compound?
A: inactive

Q: Which Potency [1] does the source give for `Cc1cccc(Nc2cc(Cl)nc(SCC(=O)O)n2)c1C` here?
A: inactive

Q: `c1ccc2c(CC3=NCCN3)cccc2c1` was tested. Which Potency [2] did it give?
A: inactive

Q: What about the Potency [1] of the same compound?
A: inactive

Q: `C[C@H](N)[C@H](O)c1cccc(O)c1` was tested. Which Potency [1] did it give?
A: inactive
